According to ChEMBL document CHEMBL1961873, “Compounds: GSK PKIS; Assays: Nanosyn kinase panel” (2012):

Legend:
[1] = target: Sphingosine kinase 1 (Homo sapiens) (UniProt Q9NYA1); details: at 1 µM;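 further: mean SPHK1 inhibition value reported from the GSK PKIS kinase panel screen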
[2] = target: T1, Sphingosine kinase 2 (Homo sapiens) (UniProt Q9NRA0); details: at 0.1 µM
T1 sequence (whole entry): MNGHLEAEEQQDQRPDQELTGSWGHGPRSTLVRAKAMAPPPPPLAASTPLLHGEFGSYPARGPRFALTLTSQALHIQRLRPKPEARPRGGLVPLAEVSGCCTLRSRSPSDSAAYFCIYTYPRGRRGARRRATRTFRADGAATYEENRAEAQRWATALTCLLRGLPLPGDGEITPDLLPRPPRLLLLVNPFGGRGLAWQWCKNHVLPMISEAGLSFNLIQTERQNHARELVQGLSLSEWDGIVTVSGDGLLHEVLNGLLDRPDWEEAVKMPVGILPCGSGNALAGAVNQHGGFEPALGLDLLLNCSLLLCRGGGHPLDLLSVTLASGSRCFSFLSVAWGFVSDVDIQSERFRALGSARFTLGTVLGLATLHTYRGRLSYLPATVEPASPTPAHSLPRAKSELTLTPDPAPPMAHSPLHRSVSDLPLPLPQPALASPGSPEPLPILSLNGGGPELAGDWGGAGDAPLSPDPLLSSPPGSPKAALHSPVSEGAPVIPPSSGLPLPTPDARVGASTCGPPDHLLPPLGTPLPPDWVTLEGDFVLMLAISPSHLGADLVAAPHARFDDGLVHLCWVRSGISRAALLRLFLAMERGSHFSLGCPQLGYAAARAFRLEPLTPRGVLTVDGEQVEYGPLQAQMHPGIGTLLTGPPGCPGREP

[3] = target: T1, Sphingosine kinase 2 (Homo sapiens); details: at 1 µM
[4] = target: Casein kinase II subunit alpha (Homo sapiens) (UniProt P68400); details: at 0.1 µM
[5] = target: Casein kinase II subunit alpha (Homo sapiens) (UniProt P68400); details: at 1 µM
[6] = target: T2, Inhibitor of nuclear factor kappa-B kinase subunit alpha (Homo sapiens) (UniProt O15111); details: at 0.1 µM
T2 sequence (whole entry): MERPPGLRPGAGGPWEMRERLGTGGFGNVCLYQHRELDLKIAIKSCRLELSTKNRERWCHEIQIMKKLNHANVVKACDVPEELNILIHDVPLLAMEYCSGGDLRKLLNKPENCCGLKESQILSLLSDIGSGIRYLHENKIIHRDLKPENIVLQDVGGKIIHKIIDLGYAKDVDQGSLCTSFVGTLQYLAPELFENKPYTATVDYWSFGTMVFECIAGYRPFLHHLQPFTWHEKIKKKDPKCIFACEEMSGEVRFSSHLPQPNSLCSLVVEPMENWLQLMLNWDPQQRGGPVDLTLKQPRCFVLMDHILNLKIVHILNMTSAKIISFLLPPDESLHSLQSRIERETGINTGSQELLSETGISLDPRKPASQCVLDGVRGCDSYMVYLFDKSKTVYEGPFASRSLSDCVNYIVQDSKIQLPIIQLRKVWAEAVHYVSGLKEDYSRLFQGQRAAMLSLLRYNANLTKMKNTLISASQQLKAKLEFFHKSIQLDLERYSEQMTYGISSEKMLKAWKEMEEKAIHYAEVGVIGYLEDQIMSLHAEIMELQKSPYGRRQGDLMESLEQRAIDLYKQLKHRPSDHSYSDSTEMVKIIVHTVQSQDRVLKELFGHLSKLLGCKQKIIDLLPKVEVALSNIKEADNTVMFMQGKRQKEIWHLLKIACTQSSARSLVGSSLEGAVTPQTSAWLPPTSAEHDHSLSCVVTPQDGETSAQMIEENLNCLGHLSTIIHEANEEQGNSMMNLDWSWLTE

[7] = target: T2, Inhibitor of nuclear factor kappa-B kinase subunit alpha (Homo sapiens); details: at 1 µM
[8] = target: T3, Inhibitor of nuclear factor kappa-B kinase subunit beta (Homo sapiens) (UniProt O14920); details: at 0.1 µM
T3 sequence (whole entry): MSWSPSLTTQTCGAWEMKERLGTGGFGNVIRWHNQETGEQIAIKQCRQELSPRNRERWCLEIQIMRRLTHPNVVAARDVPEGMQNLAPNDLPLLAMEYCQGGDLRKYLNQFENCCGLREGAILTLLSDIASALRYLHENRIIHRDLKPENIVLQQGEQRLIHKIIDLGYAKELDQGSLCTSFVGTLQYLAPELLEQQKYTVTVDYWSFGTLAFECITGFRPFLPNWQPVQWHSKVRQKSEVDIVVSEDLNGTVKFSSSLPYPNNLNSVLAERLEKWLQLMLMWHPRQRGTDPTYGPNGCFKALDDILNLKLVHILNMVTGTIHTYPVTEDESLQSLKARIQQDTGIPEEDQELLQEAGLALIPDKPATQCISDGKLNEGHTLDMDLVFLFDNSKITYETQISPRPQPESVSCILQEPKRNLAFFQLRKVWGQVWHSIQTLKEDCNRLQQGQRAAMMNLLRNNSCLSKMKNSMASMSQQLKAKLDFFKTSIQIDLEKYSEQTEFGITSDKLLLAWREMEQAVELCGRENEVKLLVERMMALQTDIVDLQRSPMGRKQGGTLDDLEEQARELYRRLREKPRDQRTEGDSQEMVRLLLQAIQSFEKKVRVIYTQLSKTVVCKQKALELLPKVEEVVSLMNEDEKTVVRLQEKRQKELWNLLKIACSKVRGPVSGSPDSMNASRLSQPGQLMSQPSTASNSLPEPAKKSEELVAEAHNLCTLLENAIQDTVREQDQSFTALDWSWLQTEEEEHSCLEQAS

[9] = target: T3, Inhibitor of nuclear factor kappa-B kinase subunit beta (Homo sapiens); details: at 1 µM
[10] = target: T4, Inhibitor of nuclear factor kappa-B kinase subunit epsilon (Homo sapiens) (UniProt Q14164); details: at 0.1 µM;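 further: mean inhibition of IKKε reported, from the GSK PKIS dataset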
T4 sequence (whole entry): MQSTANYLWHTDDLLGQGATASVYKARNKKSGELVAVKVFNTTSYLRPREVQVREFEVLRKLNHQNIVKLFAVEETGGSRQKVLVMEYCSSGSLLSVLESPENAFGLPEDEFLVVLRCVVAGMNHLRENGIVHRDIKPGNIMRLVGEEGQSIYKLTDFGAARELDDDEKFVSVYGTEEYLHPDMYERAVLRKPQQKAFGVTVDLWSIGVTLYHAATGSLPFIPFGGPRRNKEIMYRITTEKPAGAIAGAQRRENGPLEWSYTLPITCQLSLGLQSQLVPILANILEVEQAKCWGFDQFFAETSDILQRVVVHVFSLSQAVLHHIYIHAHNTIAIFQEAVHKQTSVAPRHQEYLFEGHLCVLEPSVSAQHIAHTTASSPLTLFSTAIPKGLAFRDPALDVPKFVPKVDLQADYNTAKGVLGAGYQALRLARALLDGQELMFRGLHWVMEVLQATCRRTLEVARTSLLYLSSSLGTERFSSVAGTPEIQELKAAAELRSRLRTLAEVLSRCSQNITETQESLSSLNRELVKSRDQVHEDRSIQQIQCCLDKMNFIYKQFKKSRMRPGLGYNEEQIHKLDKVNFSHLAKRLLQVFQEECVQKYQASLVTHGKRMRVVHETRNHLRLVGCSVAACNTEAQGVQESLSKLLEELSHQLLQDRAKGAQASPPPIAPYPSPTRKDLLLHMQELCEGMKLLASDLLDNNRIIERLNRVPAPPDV

Sequence of Casein kinase II subunit alpha (Homo sapiens) (P68400 whole entry, looked up): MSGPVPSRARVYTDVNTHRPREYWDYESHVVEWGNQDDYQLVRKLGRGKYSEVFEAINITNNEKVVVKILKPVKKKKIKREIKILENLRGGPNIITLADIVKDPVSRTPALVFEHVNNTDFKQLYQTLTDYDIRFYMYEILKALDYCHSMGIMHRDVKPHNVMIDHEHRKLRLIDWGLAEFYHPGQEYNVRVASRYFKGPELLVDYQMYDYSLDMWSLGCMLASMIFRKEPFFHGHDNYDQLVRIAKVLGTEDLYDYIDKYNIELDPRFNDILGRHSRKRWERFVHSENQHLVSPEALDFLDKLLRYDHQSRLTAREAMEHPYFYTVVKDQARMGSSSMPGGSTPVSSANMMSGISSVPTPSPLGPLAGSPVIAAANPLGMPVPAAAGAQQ
Sequence of Sphingosine kinase 1 (Homo sapiens) (Q9NYA1 whole entry): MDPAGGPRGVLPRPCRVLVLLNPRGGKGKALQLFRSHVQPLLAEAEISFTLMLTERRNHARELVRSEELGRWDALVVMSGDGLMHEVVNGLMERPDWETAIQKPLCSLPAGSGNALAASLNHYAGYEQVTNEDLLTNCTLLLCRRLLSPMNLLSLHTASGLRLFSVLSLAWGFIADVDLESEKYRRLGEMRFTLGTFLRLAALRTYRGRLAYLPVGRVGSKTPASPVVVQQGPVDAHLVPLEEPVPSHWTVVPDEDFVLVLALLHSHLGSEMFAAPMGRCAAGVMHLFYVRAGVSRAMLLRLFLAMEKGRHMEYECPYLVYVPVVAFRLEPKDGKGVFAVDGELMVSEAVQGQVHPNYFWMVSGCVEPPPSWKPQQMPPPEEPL

`COc1ccc2cc(-c3c(-c4ccncc4)nc(-c4ccc([S+](C)[O-])cc4C)n3C)ccc2c1` (stereo not given) gave an inhibition [1] of 5.11%, an inhibition [2] of 0.43% and an inhibition [3] of 0.76%. It also gave an inhibition [4] of 2.77%, an inhibition [5] of 3.85% and an inhibition [6] of -4.94%. The inhibition [7] was -5.55%, the inhibition [8] was -0.05% and the inhibition [9] was -2.53%. For the same compound, the inhibition [10] was -2.45%.
